Source: PubChem BioAssay (The Scripps Research Institute Molecular Screening Center)
Fam108B counter: blocks mouse Fam108B hydrolase in RBBP9 counter-screen; recombinant Fam108B, FP-Rh probe fluorescence polarization; inhibition, % at 9.51 µM; AID 1947; 300,000 tested, 0.33% active;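 active = inhibition above the screen mean inhibition plus 3 SD, computed separately per campaign, cut at about 18% in these data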;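 also: inhibitors lower polarization as less probe binds the enzyme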
GSTO1 counter: counter-screen for RBBP9 inhibitors: inhibitors of human GSTO1; 300,000 tested, 1.1% active; recombinant GSTO1, activity-based probe fluorescence polarization; inhibition, % at 5.96 µM; P78417;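 active = inhibition above the campaign mean inhibition plus 3 SD, cut at about 35% in these data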;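 also: 0% = GSTO1-1 with DMSO and 100% = wells lacking GSTO1-1 enzyme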
LYPLA1 counter: LYPLA1 (human) inhibition in PME1 counter-screen; O75608; recombinant LYPLA1, FP-Rh probe fluorescence polarization; inhibition, % at 5.9 µM; 320,000 tested, 0.16% active; AID 2174;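 active = inhibition above the mean of all tested compounds plus 3 SD, set per campaign, cut at about 14% in these data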;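 also: inhibitors block serine hydrolase probe labeling of LYPLA1 so polarization falls; 0% = enzyme with DMSO and 100% = wells lacking LYPLA1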
LYPLA2 inh: counter-screen for PME1 inhibitors: inhibitors of human LYPLA2; recombinant LYPLA2, FP-Rh probe fluorescence polarization; inhibition, % at 5.9 µM; 320,000 tested, 0.38% active;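 active = inhibition above the screen-wide mean plus 3 SD, limit set per campaign, cut at about 26% in these data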;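 also: 0% = LYPLA2 with DMSO and 100% = wells lacking LYPLA2 enzyme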
Target sequence (O95372 whole entry, looked up): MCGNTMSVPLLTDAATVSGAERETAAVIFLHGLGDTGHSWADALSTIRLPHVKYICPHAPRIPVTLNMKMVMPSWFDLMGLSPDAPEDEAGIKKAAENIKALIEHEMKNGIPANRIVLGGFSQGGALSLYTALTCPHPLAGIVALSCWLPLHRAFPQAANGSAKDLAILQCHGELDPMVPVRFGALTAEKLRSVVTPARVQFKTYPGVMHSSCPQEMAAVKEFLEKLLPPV
PME-1 inh: PME-1 (human) inhibition. Q9Y570. AID 2130. recombinant PME-1, FP-Rh probe fluorescence polarization. inhibition, % at 5.9 µM. 320,000 tested, 0.53% active;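 active = inhibition above the campaign mean of all compounds plus 3 SD, cut at about 26% in these data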;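 also: competitive labeling of PME-1 active site by serine hydrolase directed probe; 0% = PME-1 with DMSO and 100% = wells lacking PME-1 enzyme; inhibitors block probe labeling so polarization falls and inhibition rises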
Target sequence (Q9Y570 whole entry, looked up): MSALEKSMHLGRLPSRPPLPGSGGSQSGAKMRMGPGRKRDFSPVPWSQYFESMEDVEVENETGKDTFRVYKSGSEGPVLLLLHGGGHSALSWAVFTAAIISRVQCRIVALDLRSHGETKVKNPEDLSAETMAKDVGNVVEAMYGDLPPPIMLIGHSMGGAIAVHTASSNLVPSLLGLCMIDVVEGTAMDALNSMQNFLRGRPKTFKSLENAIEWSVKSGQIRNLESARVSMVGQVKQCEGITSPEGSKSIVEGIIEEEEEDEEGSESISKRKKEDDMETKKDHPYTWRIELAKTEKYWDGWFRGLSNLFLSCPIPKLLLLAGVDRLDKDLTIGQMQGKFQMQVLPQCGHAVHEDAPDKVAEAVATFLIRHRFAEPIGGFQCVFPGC
PAD4 FP inh: blocks human protein arginine deiminase 4; Q9UM07; recombinant PAD4, RCA probe fluorescence polarization; inhibition, % at 6.36 µM; 330,000 tested, 0.41% active; AID 485272;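 active = percent inhibition above a cutoff equal to the mean of all tested compounds plus 3 SD, cut at about 15% in these data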;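 also: 0% = PAD4 with RCA probe and DMSO and 100% = probe without PAD4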
LYPLA2 conf: counter-screen for PME1 inhibitors: confirmation of human LYPLA2 inhibitors. AID 2232. recombinant LYPLA2, FP-Rh probe fluorescence polarization. 1,100 tested, 72% active. inhibition, % at 5.9 µM. shares compounds with LYPLA2 inh;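 active = mean inhibition across replicates above the hit cutoff set in the primary screen, cut at about 26% in these data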;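 also: blocked labeling of the enzyme by serine hydrolase FP-Rh probe lowers polarization; 0% = enzyme with DMSO and 100% = wells lacking LYPLA2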
LYPLA2 gel ABPP: inhibitors of human LYPLA2; inhibition, % at 20 µM; 150 tested, 30% active; shares compounds with LYPLA2 inh; rhLYPLA2 in mouse brain proteome, gel ABPP FP-Rh;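 active = inhibition of LYPLA2 enzyme probe labeling above about 50%, limit read from the data; inactive = inhibition below that limit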;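 also: loss of FP-Rh probe labeling of the LYPLA2 gel band measured as band density; 0% = DMSO only control band and 100% = blank gel background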
An asterisk follows results filed as active. An excerpt weighted towards active compounds, which were near 1.8% of everything screened.

Cc1cc(C(=O)OCC(=O)c2cccs2)c2ccccc2n1 was read as Fam108B counter -3, GSTO1 counter -2, LYPLA1 counter -2, LYPLA2 inh 31*, PME-1 inh 2, PAD4 FP inh -3 and LYPLA2 conf 43*.
Screening Cc1cc2nn(-c3cccc4ccccc34)nc2cc1N returned Fam108B counter 1, GSTO1 counter 15, LYPLA1 counter -1, LYPLA2 inh 1, PME-1 inh 3 and PAD4 FP inh -3.
O=c1c2ccccc2ncn1CCCSc1ccc(Cl)cc1 was read as Fam108B counter 1, GSTO1 counter 1, LYPLA1 counter -1, LYPLA2 inh 34*, PME-1 inh 4, PAD4 FP inh -3 and LYPLA2 conf 29*.
For CC(=C/c1ccc(C(C)C)cc1)/C=N/NC(=O)Cn1nnnc1N the results were Fam108B counter -1, GSTO1 counter 19, LYPLA1 counter 1, LYPLA2 inh 40*, PME-1 inh -6, PAD4 FP inh -6 and LYPLA2 conf 40*.
`Cc1ccc(S(=O)(=O)N(C)CC(=O)N2CCCc3ccccc32)cc1` gave Fam108B counter -1, GSTO1 counter 0, LYPLA1 counter 3, LYPLA2 inh -2, PME-1 inh 5 and PAD4 FP inh 1.
`CON=Cc1ccc(N2CCN(C(=O)c3ccc(Cl)cc3Cl)CC2)c([N+](=O)[O-])c1` gave LYPLA2 gel ABPP 29.
COc1ccc(N2C(=O)NC(NS(=O)(=O)c3ccc(NC(C)=O)cc3)(C(F)(F)F)C2=O)cc1 (stereo unspecified) was read as Fam108B counter -1, GSTO1 counter 1, LYPLA1 counter 3, LYPLA2 inh 1, PME-1 inh -1 and PAD4 FP inh 1.
`O=C(OCC(=O)N1CCN(C(=O)COC(=O)c2ccc(O)cc2O)CC1)c1ccc(O)cc1O` gave Fam108B counter 0, GSTO1 counter 12, LYPLA1 counter 4, LYPLA2 inh 28*, PME-1 inh -1, PAD4 FP inh 5 and LYPLA2 conf 27*.
For CCN(CC)CCNC(=O)c1ccc(N2CCCCC2)c(NS(=O)(=O)c2ccc(C)cc2)c1 the results were Fam108B counter -1, GSTO1 counter 24, LYPLA1 counter 0, LYPLA2 inh -2, PME-1 inh -2 and PAD4 FP inh 1.
For Cc1ccc(-c2ccc(=O)n(CC(=O)NCc3ccc(F)cc3)n2)cc1 the results were Fam108B counter 2, GSTO1 counter 0, LYPLA1 counter 0, LYPLA2 inh 2, PME-1 inh 0 and PAD4 FP inh -3.
For COc1cc(/C=C2\C(=O)N(c3ccccc3)N=C2C)ccc1Oc1ccc([N+](=O)[O-])cc1[N+](=O)[O-] the results were Fam108B counter 10, GSTO1 counter 33, LYPLA1 counter 0, LYPLA2 inh 31*, PME-1 inh 10, PAD4 FP inh 44* and LYPLA2 conf 18.
`Cn1cc(C(=O)N/N=C/c2ccc([N+](=O)[O-])cc2)c2ccccc21` gave Fam108B counter -15, GSTO1 counter -12, LYPLA1 counter -15, LYPLA2 inh -15, PME-1 inh -10 and PAD4 FP inh 1.
For CC(=O)c1ccc(NC(=O)c2noc(C(C)C)c2[N+](=O)[O-])cc1 the results were Fam108B counter 1, GSTO1 counter 4, LYPLA1 counter 0, LYPLA2 inh 5, PME-1 inh 4 and PAD4 FP inh -1.
Screening COc1ccc(C(=O)Nc2ccccc2C(=O)Nc2ccncc2)cc1 returned Fam108B counter -3, GSTO1 counter -1, LYPLA1 counter -5, LYPLA2 inh -6, PME-1 inh -1 and PAD4 FP inh 0.
Screening O=C1c2ccc(Oc3ccc4c(c3)C(=O)N(CCCO)C4=O)cc2C(=O)N1CCCO returned Fam108B counter 2, GSTO1 counter -9, LYPLA1 counter 4, LYPLA2 inh 29*, PME-1 inh -3, PAD4 FP inh -2 and LYPLA2 conf 15.
O=S(=O)(c1ccc(F)c(F)c1)N1CCC2(CC1)OCCO2 was read as Fam108B counter 0, GSTO1 counter 5, LYPLA1 counter -1, LYPLA2 inh 0, PME-1 inh 5 and PAD4 FP inh -5.
Screening Cc1cccc(NC(=O)c2nc[nH]c2C(=O)N2CCN(C(=O)OC(C)(C)C)CC2)c1 returned LYPLA1 counter -4, LYPLA2 inh -4, PME-1 inh -6 and PAD4 FP inh 1.
Screening O=[N+]([O-])c1ccc(OCCN2CCNCC2)cc1 returned Fam108B counter 2, GSTO1 counter 2, LYPLA1 counter 5, LYPLA2 inh 29*, PME-1 inh 5, PAD4 FP inh 0 and LYPLA2 conf 26*.
Screening Cc1c(C(=O)Nc2nc(-c3ccccn3)cs2)oc2ccccc12 returned LYPLA1 counter -12, LYPLA2 inh -10, PME-1 inh -20 and PAD4 FP inh 0.
`O=C1[C@H]2[C@@H](c3ccc(F)cc3)N3C(=O)N(c4ccccc4)C(=O)[C@@]3(Cc3ccccc3)[C@H]2C(=O)N1C1CCCCC1` gave Fam108B counter 1, GSTO1 counter 0, LYPLA1 counter -2, LYPLA2 inh 0, PME-1 inh -9 and PAD4 FP inh -4.
Cc1cc(C)c2c(n1)SCC(=O)N2CC(=O)Nc1ccc(Br)c(C)c1 was read as Fam108B counter -3, GSTO1 counter -4, LYPLA1 counter -3, LYPLA2 inh 56*, PME-1 inh 1, PAD4 FP inh -1 and LYPLA2 conf 33*.
`O=C(CCc1ccc(Oc2cc([N+](=O)[O-])cc([N+](=O)[O-])c2)cc1)NC1CCCC1` gave Fam108B counter 5, GSTO1 counter 9, LYPLA1 counter 4, LYPLA2 inh 5, PME-1 inh 26 and PAD4 FP inh 1.
Screening O=[N+]([O-])c1ccc(N2CCN(c3ccc([N+](=O)[O-])cc3CO)CC2)c(CO)c1 returned Fam108B counter -2, GSTO1 counter -5, LYPLA1 counter 4, LYPLA2 inh 27*, PME-1 inh -1, PAD4 FP inh 3 and LYPLA2 conf 30*.
